Measured values from the supplement of paper PMC10670038.
Counter-ions that a name gives are not always drawn. ± gives the standard deviation of the averaged measurements. In all, about 2,000 compounds were measured (“relative cell viability vs DMSO, compound alone”: median about 1.1, lowest 2% from about 0.29 on). What follows is part of a selection rich in the lowest values, with near analogues and random picks from the rest.

What follows are compounds tested on TE10 (assay: relative cell viability vs DMSO, compound alone (fraction); TE10 is an esophageal squamous carcinoma line; higher = less cytotoxic). Details: 2 µM; 48 h.
Description: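 TE10 ESCC cells (1,000/well, 384-well plates) were treated with Selleck bioactive library compounds at 2 uM alone for 48 h. Viability was read by CellTiter-Glo and expressed relative to DMSO wells. Two technical replicates (A, B).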
`COc1ccc(C[C@H](NC(=O)[C@H](C)NC(=O)CN2CCOCC2)C(=O)N[C@@H](Cc2ccccc2)C(=O)[C@@]2(C)CO2)cc1` showed a relative cell viability of 0.0804 ± 0.0014. `CC(=O)NC(Cc1ccc(O)cc1)C(=O)NC(CCCN=C(N)N)C(=O)NC(Cc1ccccc1)C(N)=O` (stereo unspecified) gave a relative cell viability of 0.828 ± 0.052. With `CC(C)CC(CC(=O)NO)C(=O)N[C@@H](Cc1ccc2ccccc2c1)C(=O)N[C@@H](C)C(=O)NCCN` (stereo partly specified) the relative cell viability was 1.04 ± 0.077. For `COC(=O)[C@H](Cc1ccccc1)NC(=O)[C@@H](N)CC(=O)O` [Aspartame], the relative cell viability was 1.06 ± 0.036. Compound `COC[C@H](NC(=O)c1cnc(C)s1)C(=O)N[C@@H](COC)C(=O)N[C@@H](Cc1ccccc1)C(=O)[C@@]1(C)CO1` [Oprozomib (ONX 0912)] has a relative cell viability of 0.0586 ± 0.0043. Work on `CC(C)C[C@H](NC(=O)[C@H](CCc1ccccc1)NC(=O)CN1CCOCC1)C(=O)N[C@@H](Cc1ccccc1)C(=O)N[C@@H](CC(C)C)C(=O)[C@@]1(C)CO1` [Carfilzomib (PR-171)] yielded a relative cell viability of 0.0894 ± 0.0027. Compound `CC(C)c1nc(CN(C)C(=O)N[C@@H](CCN2CCOCC2)C(=O)N[C@H](CC[C@H](Cc2ccccc2)NC(=O)OCc2cncs2)Cc2ccccc2)cs1` [Cobicistat (GS-9350)] has a relative cell viability of 1.11 ± 0.05. `C[C@H](N[C@@H](CCc1ccccc1)C(=O)O)C(=O)N1CCC[C@H]1C(=O)O` [Enalaprilat Dihydrate] was tested, and the relative cell viability was 1.12 ± 0.029. In the case of `O=C(Cc1ccc(-c2ccc(OCCN3CCOCC3)cc2)cn1)NCc1ccccc1`, the relative cell viability is reported as 0.816 ± 0.05. `O=C(NCC1(c2nc(-c3ccccc3)cs2)CCOCC1)c1cccc(-c2noc(C(F)(F)F)n2)c1` showed a relative cell viability of 0.8055 ± 0.0031. `C/C(=N\NC(=O)c1cccc(S(=O)(=O)N2CCOCC2)c1)c1cc(Cl)ccc1O` gave a relative cell viability of 0.87899 ± 0.00067. Compound `CC1(COc2ccc3c(c2)ncn3-c2ccc3cccc(N4CCC(N)CC4)c3n2)COC1` has a relative cell viability of 1.1 ± 0.033. For `O=C(NCc1ccc(Oc2ccccc2)cc1)c1nc(-c2cc(Br)c(O)c(Br)c2)no1`, the relative cell viability was 1.17 ± 0.012. In the case of `CNC(=C[N+](=O)[O-])NCCSCc1csc(CN(C)C)n1` [Nizatidine], the relative cell viability is reported as 1.08 ± 0.056. With `CC(=O)N[C@H]1[C@H]([C@H](O)[C@H](O)CO)OC(C(=O)O)=C[C@@H]1NC(=N)N` [Zanamivir] the relative cell viability was 1.13 ± 0.049. Compound `CO/N=C(\C(=O)N[C@@H]1C(=O)N2C(C(=O)OCOC(=O)C(C)(C)C)=C(/C=C\c3scnc3C)CS[C@H]12)c1csc(N)n1` [Cefditoren Pivoxil] has a relative cell viability of 0.991 ± 0.099. `C[C@]12C=CC(=O)C=C1CC[C@H]1[C@@H]3C[C@@H](O)[C@](O)(C(=O)CO)[C@@]3(C)C[C@H](O)[C@@]12F` [Triamcinolone] showed a relative cell viability of 0.9665 ± 0.0039. In the case of `OC[C@@H](O)[C@@H](O)[C@@H](O)CO` [Ribitol], the relative cell viability is reported as 1.126 ± 0.0056. `CC(=O)Nc1ccccc1` [Acetanilide] gave a relative cell viability of 0.976 ± 0.25. With `CC(C)(C)C(=O)Nc1ccc2c(c1)C(=O)C(=O)c1ccccc1-2` the relative cell viability was 0.0653 ± 0.0041. For `CC1=CC(=O)c2ccccc2C1=O` [Menadione], the relative cell viability was 0.981 ± 0.01. `O=C(Nc1cccc(C(F)(F)F)c1)Nc1cc(S(=O)(=O)NC2CC2)ccc1-c1ccsc1` gave a relative cell viability of 0.982 ± 0.031. `Cn1c2ccccc2c2c3c(c4c5ccccc5n(CCC#N)c4c21)CNC3=O` showed a relative cell viability of 1 ± 0.081. `CN1CCc2nc(C(=O)N[C@@H]3C[C@@H](C(=O)N(C)C)CC[C@@H]3NC(=O)C(=O)Nc3ccc(Cl)cn3)sc2C1` [Edoxaban] was tested, and the relative cell viability was 1.09 ± 0.014. Work on `NC(=O)C1CCCc2c1[nH]c1ccc(Cl)cc21` (stereo unspecified) [EX 527 (Selisistat)] yielded a relative cell viability of 0.983 ± 0.2. With `CCOC(=O)c1ccc(NC(=O)O[C@H]2[C@H](OC(=O)Nc3ccc4c(c3)OCO4)[C@@H](OC(=O)Nc3ccc4c(c3)OCO4)[C@@H](OC)O[C@@H]2CO)cc1` the relative cell viability was 1.16 ± 0.047. In the case of `Cn1cc(-c2ccc3ncc(Cc4ccc5ncccc5c4)n3n2)cn1`, the relative cell viability is reported as 1.13 ± 0.055. `CNc1ncnc2c1ncn2[C@@H]1O[C@H](CO)[C@@H](O)[C@H]1O` [N6-methyladenosine (m6A)] showed a relative cell viability of 0.9679 ± 0.0062. `COc1ccc(C[C@H](N)C(=O)N[C@H]2[C@@H](O)[C@H](n3cnc4c(N(C)C)ncnc43)O[C@@H]2CO)cc1` [Puromycin 2HCl] was tested, and the relative cell viability was 0.133 ± 0.042. `COc1nc(N)nc2c1ncn2[C@@H]1O[C@H](CO)[C@@H](O)[C@@H]1O` [Nelarabine] was tested, and the relative cell viability was 1.11 ± 0.05. In the case of `CN(C)Cc1cccc(N=C(c2ccccc2)c2c(O)[nH]c3cc(C(=O)N(C)C)ccc23)c1`, the relative cell viability is reported as 0.903 ± 0.035. Work on `COc1cc2c(NC3CCN(CC4CCCCC4)CC3)nc(N3CCCN(C(C)C)CC3)nc2cc1OCCCN1CCCCC1` yielded a relative cell viability of 1 ± 0.13. `O=C(O)CCCC[C@@H]1SC[C@@H]2NC(=O)N[C@@H]21` [Biotin (Vitamin B7)] was tested, and the relative cell viability was 0.999 ± 0.036. `CN[C@@H]1[C@H](O)[C@H](NC)[C@H]2O[C@@]3(O)C(=O)C[C@@H](C)O[C@H]3O[C@@H]2[C@H]1O` [Spectinomycin HCl] gave a relative cell viability of 1.03 ± 0.12. `CN(C)c1cc(NC(=O)CNC(C)(C)C)c(O)c2c1CC1CC3C(N(C)C)C(=O)C(C(N)=O)=C(O)C3(O)C(=O)C1=C2O` (stereo unspecified) [Tigecycline] gave a relative cell viability of 1.111 ± 0.0089. `O=C(/C=C/c1cccc(S(=O)(=O)Nc2ccccc2)c1)NO` [Belinostat (PXD101)] was tested, and the relative cell viability was 0.216 ± 0.0062. For `O=C(C=Cc1ccccc1)NC(NC(=S)Nc1ccc(Cl)cc1)C(Cl)(Cl)Cl` (stereo unspecified), the relative cell viability was 1.07 ± 0.03. With `Cn1cc(/C=C/C(=O)c2cccc(F)c2)cc1/C=C/C(=O)NO` the relative cell viability was 1.11 ± 0.077. `CC(=O)Oc1cc2c(s1)CCN(C(C(=O)C1CC1)c1ccccc1F)C2` (stereo unspecified) [Prasugrel] was tested, and the relative cell viability was 1.139 ± 0.0097. `COc1cc(Nc2ncc(F)c(Nc3ccc4c(n3)NC(=O)C(C)(C)O4)n2)cc(OC)c1OC` [R406 (free base)] gave a relative cell viability of 0.844 ± 0.051. `COc1cc(Nc2ncc(F)c(Nc3ccc4c(n3)NC(=O)C(C)(C)O4)n2)cc(OC)c1OC` showed a relative cell viability of 0.96 ± 0.015. With `Cc1c(C(=O)Nc2ccc(N3CCC(N4CCOCC4)CC3)c(C#N)c2)cnn1-c1ccc(Cl)cc1` the relative cell viability was 1.08 ± 0.024. In the case of `Cc1c(C(=O)Nc2ccc(Oc3ccnc4[nH]cc(-c5ccccc5)c34)c(F)c2)c(=O)n(-c2ccc(F)cc2)n1C`, the relative cell viability is reported as 1 ± 0.027. `Nc1nc(N)c(N=O)c(OCC2CCCCC2)n1` showed a relative cell viability of 1.03 ± 0.023. For `O=C(Cc1ccccc1)Nc1nnc(CCSCCc2nnc(NC(=O)Cc3ccccc3)s2)s1`, the relative cell viability was 0.866 ± 0.049. For `CCCc1nn(C)c2c(=O)[nH]c(-c3cc(S(=O)(=O)N4CCN(C)CC4)ccc3OCC)nc12` [Sildenafil Citrate], the relative cell viability was 1.2 ± 0.029. `Cc1ccc(S(=O)(=O)C=CC#N)cc1` gave a relative cell viability of 0.063 ± 0.0047. `CC(C)(C)c1ccc(S(=O)(=O)/C=C/C#N)cc1` was tested, and the relative cell viability was 0.0635 ± 0.0029. `CNc1nc(-c2ccc3c(N)n[nH]c3c2)cc(N2C[C@@H](C(=O)NC3CCCCC3)CC[C@H]2C)n1` was tested, and the relative cell viability was 1.05 ± 0.037. In the case of `COc1c(N2C[C@@H]3CCCN[C@@H]3C2)c(F)cc2c(=O)c(C(=O)O)cn(C3CC3)c12` [Moxifloxacin HCl], the relative cell viability is reported as 1.18 ± 0.016. `C[C@]12CC[C@@H]3c4ccc(O)cc4CC[C@H]3[C@@H]1CC[C@@H]2OC(=O)CCC1CCCC1` [Estradiol Cypionate] gave a relative cell viability of 1.13 ± 0.085. `Cn1cc(-c2[nH]c3cc(NC(=O)[C@H](N)C4CCCCC4)cc4c3c2C=NNC4=O)cn1` was tested, and the relative cell viability was 1.05 ± 0.075. Work on `CCOc1cc([C@@H](CS(C)(=O)=O)N2C(=O)c3cccc(NC(C)=O)c3C2=O)ccc1OC` yielded a relative cell viability of 0.887 ± 0.18. `CC(C)c1nc(CN(C)C(=O)N[C@H](C(=O)N[C@@H](Cc2ccccc2)C[C@H](O)[C@H](Cc2ccccc2)NC(=O)OCc2cncs2)C(C)C)cs1` [Ritonavir] gave a relative cell viability of 1.13 ± 0.062. `CC(NC(=O)C(Cc1ccccc1)NC(=O)OCc1ccccc1)C(=O)CF` (stereo unspecified) was tested, and the relative cell viability was 1.14 ± 0.064. With `CC(C)C[C@@H](C=O)NC(=O)[C@H](CC(C)C)NC(=O)[C@H](CC(C)C)NC(=O)OCc1ccccc1` the relative cell viability was 0.0786 ± 0.0013. In the case of `CCCC[C@@H](C=O)NC(=O)[C@H](CC(C)C)NC(=O)OCc1ccccc1` [Calpeptin], the relative cell viability is reported as 1 ± 0.021. `CCCCC(=O)O[C@]1(C(=O)CO)[C@@H](C)C[C@H]2[C@@H]3CCC4=CC(=O)C=C[C@]4(C)[C@@]3(F)[C@@H](O)C[C@@]21C` [Betamethasone valerate (Betnovate)] gave a relative cell viability of 0.865 ± 0.078. For `COc1cc(Nc2nc3ccccc3nc2NS(=O)(=O)c2ccc(NC(=O)c3ccc(C)c(OC)c3)cc2)cc(OC)c1`, the relative cell viability was 1.15 ± 0.067. For `O=C(c1cn(Cc2cncn2Cc2ccc(Br)cc2)cc1-c1cccc2ccccc12)N1CCOCC1`, the relative cell viability was 0.958 ± 0.015. For `CCc1cc(/C(C)=N/OCc2ccc(C3CCCCC3)c(C(F)(F)F)c2)ccc1CN1CC(C(=O)O)C1` [BAF312 (Siponimod)], the relative cell viability was 1.1 ± 0.07. `O=C(O)c1cc(/N=N/c2ccc(O)c(C(=O)O)c2)ccc1O` [Olsalazine Sodium] gave a relative cell viability of 1.12 ± 0.12. `CC(=O)N[C@@H](CC(C)C)C(=O)N[C@@H](CC(C)C)C(=O)N[C@H](C=O)CCCNC(=N)N` [Leupeptin Hemisulfate] gave a relative cell viability of 1.09 ± 0.015. Work on `CC(C)CCNC(=O)[C@H](CC(C)C)NC(=O)[C@H]1O[C@@H]1C(=O)O` [Loxistatin Acid (E-64C)] yielded a relative cell viability of 1.1 ± 0.019. Compound `CCCCC(C=O)NC(=O)C(CC(C)C)NC(=O)C(CC(C)C)NC(C)=O` (stereo unspecified) has a relative cell viability of 0.266 ± 0.011. Compound `Cc1ccc(C(=O)Nc2cccc(C(F)(F)F)c2)cc1Nc1nc(-c2cccnc2)nc2c1cnn2C` has a relative cell viability of 1.13 ± 0.043. Work on `Cc1cnc(NC(=O)C2=C(O)c3ccccc3S(=O)(=O)N2C)s1` [Meloxicam] yielded a relative cell viability of 1.11 ± 0.045. `CC(=O)O[C@]1(C(C)=O)CC[C@H]2[C@@H]3C[C@H](C)C4=CC(=O)C=C[C@]4(C)[C@@]3(F)[C@@H](O)C[C@@]21C` [Fluorometholone Acetate] was tested, and the relative cell viability was 0.914 ± 0.099. `CCCCC(=O)O[C@H]1CC[C@H]2[C@@H]3CCc4cc(O)ccc4[C@H]3CC[C@]12C` [Estradiol valerate] was tested, and the relative cell viability was 1.07 ± 0.1. `Cc1ccc(NC(=O)c2ccc(CN3CCN(C)CC3)cc2)cc1Nc1nc(-c2cccnc2)cs1` [Masitinib (AB1010)] showed a relative cell viability of 1.084 ± 0.0069. With `CC(C)(C)c1cc(NC(=O)Nc2ccc(-c3cn4c(n3)sc3cc(OCCN5CCOCC5)ccc34)cc2)no1` [Quizartinib (AC220)] the relative cell viability was 0.594 ± 0.04.
